tim23-1 inh: growth inhibitors of tim23-1 mutant yeast. AID 463212. 330,000 compounds, 1.3% hits. inhibition, % at 20 µM. S. cerevisiae tim23-1 growth, BacTiter-Glo luminescence, 24 h;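 active = growth inhibition of the mutant yeast at or above 50%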;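 also: temperature-sensitive mutant grown at 25 °C; plate controls were DMSO-treated mutant yeast for no effect and medium wells lacking yeast for full effect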
PfHsp90 set2: reduces growth (ATP signal) of yeast expressing P. falciparum Hsp90. S. cerevisiae expressing PfHsp90, BacTiter-Glo ATP, 48 h; yeast lacking PDR1 and PDR3 efflux regulators. 310,000 compounds, 0.32% hits. inhibition, % at 9.4 µM;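 active = every replicate shows inhibition above about 80%, whatever the replicate mean, limit read from the data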;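 also: 0% = DMSO neutral controls and 100% = 20 µM radicicol positive controls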
NALP3 yeast inh: inhibitors of NALP3 inflammasome in yeast; Yeast reconstituted NLRP3/ASC/caspase-1, beta-gal luminescence, 24 h; AID 2825; inhibition, % at 10 µM; 330,000 compounds, 0.39% hits;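 active = inhibition of 50% or more; inactive = inhibition below 50%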;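 also: plate controls were induced DMSO wells for no effect and uninduced yeast grown without galactose for full effect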
TIM10 inh: inhibits growth of TIM10 yeast strain. S. cerevisiae TIM10 strain growth, BacTiter-Glo luminescence, 24 h. inhibition, % at 10 µM. 330,000 compounds, 1.4% hits;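 active = inhibition of 40% or more at the single tested concentration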;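 also: wild-type TIM10 isogenic control strain grown at permissive 25 °C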
SKKanGAS inh: blocks kanamycin growth of S. pyogenes SKKanGAS strain; BacTiter-Glo, 6 h; inhibition, % at 7.5 µM; 300,000 compounds, 1.3% hits; AID 1662;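 active = mean replicate score, as percent of positive control median, at least 50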;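 also: strain carries kanamycin resistance gene driven by streptokinase promoter and grows in 40 µg/ml kanamycin; loss of luminescence reflects streptokinase promoter inhibition or plain growth inhibition; 0% = median of DMSO wells and 100% = positive control at its reference dose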
tim10-1 inh: tim10-1 yeast growth inhibition. AID 463190. S. cerevisiae tim10-1 ts strain growth, BacTiter-Glo, 24 h. inhibition, % at 20 µM. 330,000 compounds, 2.2% hits;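 active = inhibition of at least 40%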;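 also: mutant grown at 25 °C; 0% = DMSO wells with yeast and 100% = wells holding no yeast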
tim10-1 confirm: tim10-1 yeast growth inhibition, confirmed; inhibition, % at 20 µM; shares compounds with tim10-1 inh; 7,400 compounds, 56% hits; S. cerevisiae tim10-1 ts strain growth, BacTiter-Glo, 24 h;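 active = inhibition of yeast growth at or above a set limit in either of two repeat tests at 20 µM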;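 also: tim10-1 mutant grown at permissive 25 °C to find synthetic lethal compounds; 0% = DMSO yeast wells and 100% = medium wells without yeast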
TIM10 conf: confirmation of TIM10 yeast growth inhibitors | 4,600 compounds, 63% hits | S. cerevisiae tim10 strain growth, BacTiter-Glo luminescence, 24 h | shares compounds with TIM10 inh | AID 463215 | inhibition, % at 10 µM;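 active = inhibition of yeast growth at or above a set limit in either of two replicates at 10 µM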;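 also: this counterscreen used the strain with wild-type TIM10; 0% = yeast with DMSO and 100% = medium wells lacking yeast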
tim23-1 confirm: tim23-1 yeast growth inhibition, confirmed. shares compounds with tim23-1 inh. S. cerevisiae tim23-1 growth, BacTiter-Glo luminescence, 24 h. inhibition, % at 20 µM. 4,400 compounds, 83% hits. AID 463218;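 active = inhibition above about 39% in either of two replicate wells at 20 µM, limit read from the data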;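 also: temperature-sensitive tim23-1 mutant grown at 25 °C; 0% = DMSO wells with yeast and 100% = medium wells without yeast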
Active calls of the source: *; x = no result shown. The list is not random: actives were taken first. Their share in the collection is about 4.6%.

SMILES	tim23-1 inh	PfHsp90 set2	NALP3 yeast inh	TIM10 inh	SKKanGAS inh	tim10-1 inh	tim10-1 confirm	TIM10 conf	tim23-1 confirm
O=C(NC(=S)NCCc1ccccc1)c1ccccc1	55*	x	7	43*	-1	45*	20	41*	48*
CCCN(C(=O)c1cc(Cl)nc2ccccc12)c1c(N)n(Cc2ccccc2)c(=O)[nH]c1=O	5	-6	9	2	x	-10	x	x	x
CN1C(C)(C)CC(=NOC(=O)c2ccccc2)CC1(C)C	-1	x	6	-9	-4	12	x	x	x
Cc1cccc(NC(=S)NC2CCCCC2)n1	52*	-19	18	50*	-8	41*	28	44*	50*
Cc1ccc(SCC(=O)OCn2nnc3ccccc3c2=O)cc1C	67*	14	1	26	-1	42*	26	x	51*
Nc1cccc2c1C(=O)N(C(=O)/C=C/c1cccc(F)c1)C2=O	82*	1	-11	50*	3	69*	59*	40*	87*
COc1ccc(OC)c(NC(=O)CN(C)CC(=O)Nc2ccccc2Br)c1	-20	-12	11	6	0	7	x	x	x
O=C(N(c1ccccc1)c1ccccc1)N(c1ccccc1)c1ccccc1	52*	x	-2	39	10	46*	22	x	41*
Cc1cc(NC(=S)Nc2ccc(C)c(Cl)c2)n[nH]1	51*	27	23	29	1	46*	27	x	39*
CCC(Sc1nnc(C)c(=O)[nH]1)C(=O)Nc1cccc2ccccc12 (configuration not stated)	-2	-8	20	10	5	-22	x	x	x
O=[N+]([O-])c1ccc(N2CCc3ccccc3C2)nc1	63*	-3	34	34	-2	66*	64*	x	10
O=C(c1cccs1)N(C(=O)c1cccs1)c1ccc(Br)cn1	75*	-8	37	63*	13	42*	31*	50*	62*
Cc1cc2n(n1)C(c1c[nH]c3ccccc13)Nc1ccccc1-2 (configuration not stated)	71*	125*	19	40*	63*	60*	34*	33*	-23
CCOC(=O)C(C(=O)OCC)C(C(=O)OCC)N1CCOCC1 (configuration not stated)	57*	x	12	68*	-13	63*	60*	71*	59*
Cc1ccc(Cl)c2sc(NC(=O)C3=COCCO3)nc12	72*	-15	3	42*	2	61*	51*	41*	54*
COc1ccccc1N1CCN(C(=O)c2ccc3c(Cl)c4c(nc3c2)CCCC4)CC1	56*	-24	10	31	25	53*	36*	x	57*
Cc1c(C2(O)CCCCC2)[nH]c2cc(C(F)(F)F)ccc12	56*	67	31	25	x	42*	22	x	64*
O=C1CC(N2CCN(c3ccc(Cl)cc3)CC2)C(=O)N1c1ccccc1 (configuration not stated)	11	8	20	-9	4	-12	x	x	x
CCOC(=O)C1CCN(S(=O)(=O)c2ccc3c(c2)CCN3C(C)=O)CC1	29	-14	2	19	-4	22	x	x	x
O=C(CN1C(=O)C(=O)N(Cc2ccco2)C1=O)c1c[nH]c2ccccc12	17	15	8	4	-1	21	x	x	x
CCN(C(=O)CSC1=Nc2ccccc2C2CC=NN12)C1CCS(=O)(=O)C1 (configuration not stated)	3	-3	4	-2	-1	2	x	x	x
COc1cccc(CSc2nc3ccccc3cc2C=O)c1	71*	-10	41	46*	13	49*	44*	53*	78*

Screening data (PubChem BioAssay)
